# Results filed as inconclusive are left out. Where a call stands in place of a potency, no number is given. The source made the active and inactive calls. Unless noted, the call rests on the fitted dose curve; in most records, active means well fitted curve in the direction sought with a large enough effect; inconclusive means small, poorly fitted or top-dose-only effect, or another doubt; inactive means no such curve, though single readings can be large; an effect the other way counts as inactive or inconclusive.
# Key:
# [1] = qHTS assay for measurement of the activity of small molecule inhibitors on Zika virus induced Caspase-3 activity in human iPSC derived neural progenitor cells (hNPCs) (AID 1224857); further: nearly all actives have a fitted effect of over 65% in size
# Outline: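 Percent inhibition of virus-induced caspase-3/7 luminescence (Caspase-Glo), scaled between uninfected cells and Zika-infected cells. hNPCs received compound 1 hr before ZIKV at 2 FFU/cell, with 6 hours infection at 37 C.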
# [2] = qHTS assay for measurement of the activity of small molecule inhibitors on Zika virus induced Caspase-3 activity in human astrocytoma cells (AID 1224859)
# Outline: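 Luminescent caspase-3/7 read-out (30 min reagent, room temperature) in human SNB-19 cells infected 6 h with ZIKV (2 FFU/cell) after 1 h compound pre-incubation; Data were normalised to uninfected and infected wells.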
# [3] = qHTS assay to identify small molecule inhibitors of chordoma cells - UCH-1 (AID 1259355); further: nearly all actives have a fitted effect of over 55% in size; further: potency means the concentration at half of the fitted maximal effect; series mostly up to about 46 µM
# Outline: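 Screening used approved and investigational drugs in 15-point titration against 800 seeded cells per well. A fixed combination of auranofin with camptothecin, doxorubicin, rubitecan and topotecan followed compound addition, and growth was scored by CellTiter-Glo after 48hr.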
# [4] = qHTS assay to identify small molecule inhibitors of chordoma cells - UCH-2 (AID 1259356); further: series mostly up to about 46 µM
# [5] = P-glycoprotein substrates identified in KB-8-5-11 adenocarcinoma cell line, qHTS therapeutic library screen (AID 1346987); further: nearly all actives have a fitted effect of over 65% in size; further: potency means the concentration at half of the fitted maximal effect
# Outline: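 In this qHTS, P-gp-rich KB-8-5-11 cells received library compounds across a concentration range. Viability was quantified by luminescence after 72 h at 37 degree C.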
# [6] = Natriuretic polypeptide receptor (hNpr1) antagonism - Pilot counterscreen GloSensor control cell line (AID 1347045; calls by dose curve; further: series mostly up to about 38 µM)
# Outline: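 HEK293 cGMP-sensor cells; 2% GloSensor reagent 2 h RT; LOPAC compounds in 1:5 titrations 30-50 min; 50 uM SNP 20 min; luminescence pre-read and post-read.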
# [7] = molecular target: Atrial natriuretic peptide receptor 1 (Homo sapiens) (UniProt P16066); test: Natriuretic polypeptide receptor (hNpr1) antagonism - Pilot screen (AID 1347049; calls by dose curve;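 further: agonist-evoked cGMP luminescence read 20 min after hNppA addition; series mostly up to about 58 µM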)
# Outline: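 cGMP-sensor HEK293/hNpr1 cells, 1500/well, plated overnight at 37C. 2% GloSensor reagent, 2 h RT. Compound (23 nL pin transfer) 30 min RT, baseline luminescence pre-read. 0.1 nM hNppA, 20 min RT, post-read.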
# [8] = molecular target: Atrial natriuretic peptide receptor 2 (Homo sapiens) (UniProt P20594); test: Natriuretic polypeptide receptor (hNpr2) antagonism - Pilot subtype selectivity assay (AID 1347050; calls by dose curve)
# Outline: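 Luminescence from a genetically encoded cGMP luciferase biosensor in hNpr2-expressing HEK293 cells is read before and 20 min after adding 1 nM hNppC. Test compounds, in interplate 1:5 titrations, are added 30-50 min ahead of the agonist.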
# [9] = NS1 protein of Zika virus - qHTS assay to identify small molecule inhibitors in human HEK 293 cells (AID 1347053); further: series mostly up to about 46 µM; nearly all actives have a fitted effect of over 55% in size
# Outline: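 Read-out is a two-antibody TR-FRET for ZIKV NS1, normalized between uninfected cells and infected cells. Compound added 1 h before MR766 infection at MOI 0.5; human HEK 293 cells incubated 24 h, 37 C.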
# Chain of Atrial natriuretic peptide receptor 1 (Homo sapiens) (P16066 whole entry, looked up): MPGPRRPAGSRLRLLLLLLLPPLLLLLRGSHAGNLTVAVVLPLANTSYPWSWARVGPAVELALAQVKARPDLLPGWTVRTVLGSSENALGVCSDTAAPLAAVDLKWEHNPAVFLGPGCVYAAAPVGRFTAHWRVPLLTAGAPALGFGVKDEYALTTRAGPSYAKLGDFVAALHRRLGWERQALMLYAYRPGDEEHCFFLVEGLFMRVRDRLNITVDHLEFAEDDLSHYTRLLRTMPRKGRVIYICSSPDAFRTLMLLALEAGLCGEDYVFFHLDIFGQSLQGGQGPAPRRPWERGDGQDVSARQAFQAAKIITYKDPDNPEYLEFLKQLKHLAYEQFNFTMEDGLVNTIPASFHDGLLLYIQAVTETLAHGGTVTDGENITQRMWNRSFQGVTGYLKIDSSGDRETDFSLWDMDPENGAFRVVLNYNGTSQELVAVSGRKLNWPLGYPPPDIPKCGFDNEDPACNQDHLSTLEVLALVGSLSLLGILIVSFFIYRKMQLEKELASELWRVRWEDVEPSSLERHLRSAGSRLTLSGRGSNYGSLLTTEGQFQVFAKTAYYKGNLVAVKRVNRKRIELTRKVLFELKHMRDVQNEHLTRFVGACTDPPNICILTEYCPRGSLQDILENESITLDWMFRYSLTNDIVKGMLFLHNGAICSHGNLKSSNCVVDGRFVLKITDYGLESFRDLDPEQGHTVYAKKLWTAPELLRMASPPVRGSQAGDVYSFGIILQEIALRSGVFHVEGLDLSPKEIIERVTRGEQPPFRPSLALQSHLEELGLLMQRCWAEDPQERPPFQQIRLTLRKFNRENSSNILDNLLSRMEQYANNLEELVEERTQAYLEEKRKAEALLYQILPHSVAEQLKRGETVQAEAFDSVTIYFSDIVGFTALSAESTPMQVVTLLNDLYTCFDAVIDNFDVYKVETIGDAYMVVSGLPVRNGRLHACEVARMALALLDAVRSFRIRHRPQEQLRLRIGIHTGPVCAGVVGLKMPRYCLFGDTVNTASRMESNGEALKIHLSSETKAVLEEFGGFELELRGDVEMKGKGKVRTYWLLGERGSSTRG
# Chain of Atrial natriuretic peptide receptor 2 (Homo sapiens) (P20594 whole entry, looked up): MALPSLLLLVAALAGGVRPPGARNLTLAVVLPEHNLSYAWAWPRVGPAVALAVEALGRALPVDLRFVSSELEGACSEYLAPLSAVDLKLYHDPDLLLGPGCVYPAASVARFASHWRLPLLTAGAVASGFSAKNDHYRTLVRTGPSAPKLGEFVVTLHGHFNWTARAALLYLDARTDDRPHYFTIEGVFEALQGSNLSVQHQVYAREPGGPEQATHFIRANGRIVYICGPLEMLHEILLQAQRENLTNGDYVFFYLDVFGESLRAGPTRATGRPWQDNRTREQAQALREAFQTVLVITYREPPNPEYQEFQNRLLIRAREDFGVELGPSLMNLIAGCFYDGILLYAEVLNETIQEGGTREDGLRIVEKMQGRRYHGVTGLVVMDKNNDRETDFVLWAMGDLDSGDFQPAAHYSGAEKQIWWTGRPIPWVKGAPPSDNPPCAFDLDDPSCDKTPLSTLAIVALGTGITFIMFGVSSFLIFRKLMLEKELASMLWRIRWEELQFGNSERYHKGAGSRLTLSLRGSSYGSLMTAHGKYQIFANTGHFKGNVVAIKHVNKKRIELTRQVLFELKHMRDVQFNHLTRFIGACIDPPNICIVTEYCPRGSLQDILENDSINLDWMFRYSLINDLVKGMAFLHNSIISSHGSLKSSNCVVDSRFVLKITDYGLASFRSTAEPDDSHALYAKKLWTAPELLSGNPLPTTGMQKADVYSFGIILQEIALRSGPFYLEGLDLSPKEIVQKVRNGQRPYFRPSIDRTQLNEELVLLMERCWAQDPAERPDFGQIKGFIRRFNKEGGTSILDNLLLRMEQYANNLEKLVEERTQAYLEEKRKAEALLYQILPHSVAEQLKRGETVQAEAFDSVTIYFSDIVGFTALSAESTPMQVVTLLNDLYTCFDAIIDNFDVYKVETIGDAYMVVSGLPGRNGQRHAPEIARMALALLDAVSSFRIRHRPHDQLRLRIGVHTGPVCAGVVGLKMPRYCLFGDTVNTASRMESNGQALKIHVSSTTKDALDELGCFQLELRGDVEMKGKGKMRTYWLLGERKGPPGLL
Compound,outcome [1],outcome [2],Potency [3],Potency [4],Potency [5],outcome [6],outcome [7],outcome [8],Potency [9]
C[C@@H]1C(=O)NC2=Nc3cccc(Cl)c3CN21,inactive,inactive,inactive,inactive,0.82 µM (active),inactive,inactive,inactive,inactive
O=C(N/N=C/c1ccccc1O)c1ccncc1,inactive,inactive,inactive,inactive,inactive,,,,
COC1=CC(=O)C[C@@H](C)[C@]12Oc1c(Cl)c(OC)cc(OC)c1C2=O,inactive,inactive,inactive,inactive,,,,,
COc1cc2c(cc1OC)C(=O)C(CC1CCN(Cc3ccccc3)CC1)C2 (centres undefined),inactive,inactive,inactive,inactive,8.2 µM (active),,,,
COc1cc(C(=S)N2CCOCC2)cc(OC)c1OC,inactive,inactive,inactive,inactive,inactive,,,,inactive
CC(C)COC(=O)OCN1C(=O)CN(CCN2CC(=O)N(COC(=O)OCC(C)C)C(=O)C2)CC1=O,inactive,inactive,inactive,inactive,inactive,inactive,inactive,inactive,inactive
CCCCOc1cc(C(=O)NCCN(CC)CC)c2ccccc2n1,inactive,inactive,inactive,inactive,inactive,,,,inactive
C[C@]12CC[C@@H]3c4ccc(O)cc4CC[C@H]3[C@@H]1CC[C@@H]2O,inactive,inactive,inactive,inactive,6.51 µM (active),,inactive,inactive,
CCC(NC(C)C)C(O)c1ccc(O)c(O)c1 (centres undefined),inactive,inactive,inactive,inactive,inactive,inactive,inactive,inactive,inactive
O=C(Nc1ccc(Oc2ccc(Cl)cc2)c(Cl)c1)c1cc(I)cc(I)c1O,inactive,inactive,inactive,,,,,,
NCCC(O)(P(=O)(O)O)P(=O)(O)O,inactive,inactive,inactive,inactive,,,,,
CCN1CCC[C@H]1CNC(=O)c1c(OC)ccc(Br)c1OC,inactive,inactive,inactive,,,,,,
CCCSS/C(CCO)=C(\C)N(C=O)Cc1cnc(C)nc1N,inactive,inactive,inactive,inactive,inactive,,,,
C[C@H]1[C@H](NC(=O)/C(=N/OC(C)(C)C(=O)O)c2csc(N)n2)C(=O)N1S(=O)(=O)O (stereo in doubt),inactive,inactive,inactive,inactive,,,,,
CN1CCC(=C2c3ccccc3Sc3ccccc32)CC1,inactive,inactive,inactive,inactive,9.2 µM (active),,,,
O=C(OCCOCCO)c1ccccc1Nc1cccc(C(F)(F)F)c1,inactive,inactive,inactive,inactive,inactive,,,,inactive
N[C@@H](Cc1cnc[nH]1)C(=O)O,inactive,inactive,inactive,inactive,inactive,inactive,inactive,inactive,inactive
Nc1cc(Cl)c(NC2=NCCN2)c(Cl)c1,inactive,inactive,inactive,inactive,inactive,inactive,inactive,inactive,inactive
Cc1cc(N)c2cc(NC(=O)Nc3ccc4nc(C)cc(N)c4c3)ccc2n1,inactive,inactive,inactive,inactive,inactive,,,,inactive
O=C(OCC(O)CO)c1ccccc1Nc1ccnc2cc(Cl)ccc12 (centres undefined),inactive,inactive,inactive,inactive,,,,,
Cc1c(C(N)=O)cc([N+](=O)[O-])cc1[N+](=O)[O-],inactive,inactive,inactive,inactive,inactive,,,,inactive

Compound,outcome [1],outcome [2],Potency [3],Potency [4],Potency [5],outcome [6],outcome [7],outcome [8],Potency [9]
C[n+]1c2cc(N)ccc2cc2ccc(N)cc21 (tested in a mixture with another compound),inactive,inactive,15.8 µM (active),,,,,,
CC(Cc1ccccc1)(NC(=O)CN)c1ccccc1 (centres undefined),inactive,inactive,inactive,inactive,inactive,,,,inactive
O=C(COc1ccc(Cl)cc1)N1CCN(Cc2ccc3c(c2)OCO3)CC1,inactive,inactive,inactive,inactive,,,,,
C[C@]12C=CC(=O)C=C1CC[C@@H]1[C@@H]2[C@@H](O)C[C@@]2(C)[C@H]1CC[C@]2(O)C(=O)CO,inactive,inactive,inactive,inactive,inactive,,,,
CC/C(=C(/CC)c1ccc(O)cc1)c1ccc(O)cc1,inactive,inactive,inactive,,,,,,
CCCCCCCCCCOCC(O)CN (centres undefined),inactive,inactive,inactive,inactive,inactive,,,,
O=c1[nH]c(=O)n([C@H]2C[C@H](O)[C@@H](CO)O2)cc1C(F)(F)F,inactive,inactive,inactive,inactive,,,,,
CCN(CC)CCOc1ccc(C(O)(Cc2ccc(Cl)cc2)c2ccc(C)cc2)cc1 (centres undefined),inactive,inactive,inactive,,,,,,
C1CCc2nnnn2CC1,inactive,inactive,inactive,inactive,inactive,inactive,inactive,inactive,inactive
COc1cc(-c2ccc(=O)[nH]n2)ccc1OC(F)F,inactive,inactive,inactive,inactive,0.116 µM (active),,,,
Oc1ccc(Cl)c2cccnc12,inactive,inactive,inactive,inactive,inactive,,,,
C[C@]12CCC(=O)C=C1[C@@H]1C[C@@H]1[C@H]1[C@@H]3[C@@H]4C[C@@H]4[C@@]4(CCC(=O)O4)[C@@]3(C)CC[C@@H]12,inactive,inactive,inactive,inactive,4.11 µM (active),,,,inactive
CC1(C)CCC(NC(=O)[C@@H](N)CCC(=O)O)CC1,inactive,inactive,inactive,inactive,inactive,,inactive,inactive,inactive
C[C@@H]1CN(CCCn2c3ccccc3c3ccccc32)C[C@H](C)N1,inactive,inactive,inactive,inactive,14.6 µM (active),,,,
Cc1ccnc(NS(=O)(=O)c2ccc(N)cc2)n1,inactive,inactive,inactive,inactive,,,,,
NC(CO)(CO)CO,inactive,inactive,inactive,inactive,inactive,,,,inactive
O=C(O)CCCCC(=O)O,inactive,inactive,inactive,inactive,inactive,,,,inactive
CN=C(NC#N)NCCSCc1csc(N=C(N)N)n1,inactive,inactive,inactive,inactive,inactive,,,,inactive
CCN1CCN(c2cc3c(cc2F)c(=O)c(C(=O)O)cn3C2CC2)CC1,inactive,inactive,inactive,inactive,inactive,,,,inactive
O=C(CCCN1CCC(O)(c2ccc(Br)cc2)CC1)c1ccc(F)cc1,inactive,inactive,inactive,inactive,,,,,inactive
CCOC(=O)n1ccn(C)c1=S,inactive,inactive,inactive,inactive,,,,,inactive

Compound,outcome [1],outcome [2],Potency [3],Potency [4],Potency [5],outcome [6],outcome [7],outcome [8],Potency [9]
CCN(CCCc1ccccc1)CCCc1ccccc1,inactive,inactive,inactive,inactive,,,,,inactive
CN1C(CCl)Nc2cc(Cl)c(S(N)(=O)=O)cc2S1(=O)=O (centres undefined),inactive,inactive,inactive,inactive,,,,,inactive
O=C(CCN1CCC(c2ccccc2)C1)c1ccc2c(c1)OCCO2 (centres undefined),inactive,inactive,inactive,inactive,inactive,,,,inactive
Cc1c(C)n(Cc2ccccc2)c2ccc(C(=O)OCCN(C)C)cc12,inactive,inactive,inactive,inactive,23.1 µM (active),,,,inactive
CCCCCC=CCC=CCCCCCCCC(=O)OCC,inactive,inactive,inactive,inactive,inactive,,,,inactive
NC(=O)c1cc[n+](CC2=C(C(=O)[O-])N3C(=O)[C@@H](NC(=O)Cc4cccs4)[C@H]3SC2)cc1,inactive,inactive,inactive,inactive,,,,,inactive
CC(C)NC[C@@H](O)COc1cccc2ccccc12,inactive,inactive,inactive,inactive,inactive,,,,inactive
CCCn1c(=O)[nH]c(=O)c2[nH]cnc21,inactive,inactive,inactive,inactive,,inactive,inactive,inactive,
CCOC(=O)/C=C(C)/C=C/C=C(C)/C=C/c1c(C)cc(OC)c(C)c1C,inactive,inactive,inactive,inactive,,,,,inactive
C=C1C(=C/C=C2\CCC[C@]3(C)[C@@H]([C@H](C)/C=C/[C@@H](O)C4CC4)CC[C@@H]23)C[C@@H](O)C[C@@H]1O,inactive,inactive,inactive,inactive,8.2 µM (active),,,,inactive
Nc1ccc(C(=O)O)cc1,inactive,inactive,inactive,inactive,,,,,inactive
CC1=C(C(=O)O)N2C(=O)[C@@H](NC(=O)[C@H](N)c3ccc(O)cc3)[C@H]2SC1,inactive,inactive,inactive,inactive,,,,,inactive
COc1cc2c(cc1OC)C(C(C(=O)N(CCc1ccc(OC)c(OC)c1OC)CCc1ccc(OC)c(OC)c1OC)c1ccccc1)=NCC2 (centres undefined),inactive,inactive,inactive,inactive,9.2 µM (active),,,,inactive
c1ccc(-c2ccc(C(c3ccccc3)n3ccnc3)cc2)cc1 (centres undefined),inactive,inactive,inactive,inactive,,,,,inactive
C[C@@H](CN(C)C)CN1c2ccccc2Sc2ccccc21,inactive,inactive,inactive,inactive,,,,,inactive
CCCCCCCCCCCCCCNCCO,inactive,inactive,inactive,inactive,,,,,inactive
COc1cc(N)c(Cl)cc1C(=O)NC1CCN(CCCOc2ccc(F)cc2)CC1OC (centres undefined),inactive,inactive,inactive,inactive,,,,,inactive
C[C@]12CC[C@H]3[C@@H](CCC4=CC(=O)CC[C@@]43C)[C@@H]1CC[C@@H]2C(=O)CO,inactive,inactive,inactive,inactive,,,,,inactive
CC[C@H](C)C(=O)O[C@H]1CCC=C2C=C[C@H](C)[C@H](CC[C@@H]3C[C@@H](O)CC(=O)O3)[C@H]21,inactive,inactive,inactive,inactive,,inactive,inactive,inactive,inactive
CC(=O)CC(c1ccc([N+](=O)[O-])cc1)c1c(O)c2ccccc2oc1=O (centres undefined),inactive,inactive,inactive,inactive,,,,,inactive
Cc1c(C)n(CCN(C)C)c2ccc(C(=O)OCCN(C)C)cc12,inactive,inactive,inactive,inactive,,,,,inactive

# Reference: PubChem BioAssay (NCATS)
